# Bioassay records deposited in PubChem by National Center for Advancing Translational Sciences (NCATS).
# IL1B secr inh = inhibitors of inflammasome signaling (IL-1 beta secretion); actives 4.7% (n = 360,000); activity change, % at 57.5 µM; AID 743279; THP-1 LPS/ATP IL-1B secretion, AlphaLISA, 16 h; hits give low values; in the data active = activity change below about -50%; inconclusive = mostly about -30% to -49%; also: % is scaled to controls: 0 for no effect and ±100 for the full control effect
#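 Secreted IL-1B measured by AlphaLISA bead assay after 16 h compound exposure of THP-1 cells; compounds (final up to 57.5 uM) added 1 h before LPS (250 ng/mL) and ATP (1.25 mM) stimulation; lower signal means less secretion.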
# Vif-A3F inh = Vif-A3F binding inhibition; HeLa A3F-eYFP + Vif (tagged APOBEC3F with the HIV-1 protein that degrades it), YFP fluorescence increase; Potency, µM (highest dose often 46.1 µM), inactives show at the top dose activity, negative = active; actives 0.2% (n = 390,000); AID 602313; also: potency is read from the fitted curve at half-maximal effect; % of control where 0% means no effect; nearly all actives have a fitted effect of over 65% in size
#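 Fluorescence increase (Ex 488/Em 500-530) after overnight compound treatment at 37 deg C flags inhibition of Vif-driven A3F-eYFP loss in stable HeLa A3F-eYFP/Vif cells seeded overnight beforehand.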
# Vif-A3G inh = blocks the Vif interaction with human APOBEC3G; HeLa A3G-eYFP + Vif (tagged APOBEC3G with the HIV-1 protein that degrades it), YFP fluorescence, overnight; Potency, µM (highest dose often 46.1 µM), inactives show at the highest dose activity, negative = active, usual class: inhibitors; actives 0.076% (n = 410,000); also: potency is read from the fitted curve at half-maximal effect; % is scaled to controls: 0 for no effect and ±100 for the full control effect; nearly all actives have a fitted effect of over 60% in size
# Target sequence (Q9HC16 whole entry, looked up): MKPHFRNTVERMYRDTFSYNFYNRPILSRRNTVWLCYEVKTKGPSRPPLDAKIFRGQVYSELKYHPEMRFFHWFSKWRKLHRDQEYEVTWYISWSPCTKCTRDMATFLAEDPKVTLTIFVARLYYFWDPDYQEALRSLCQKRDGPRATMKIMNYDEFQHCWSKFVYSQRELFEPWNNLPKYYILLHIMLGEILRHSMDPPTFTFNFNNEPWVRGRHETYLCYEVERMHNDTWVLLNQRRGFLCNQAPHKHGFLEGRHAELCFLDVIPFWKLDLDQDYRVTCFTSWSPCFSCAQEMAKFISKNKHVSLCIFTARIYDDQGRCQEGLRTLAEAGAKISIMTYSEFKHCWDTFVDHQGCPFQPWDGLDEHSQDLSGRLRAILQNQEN
#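 Read-out is eYFP fluorescence (Ex 488/Em 500-530) from Vif-expressing HeLa A3G-eYFP cells; more signal means A3G escaped Vif-mediated degradation. Cells plated overnight, compound pinned in, incubated overnight at 37 deg C.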
# Giardia killer = kills Giardia lamblia; Giardia lamblia trophozoite viability; activity change, % at 7.66 µM, hits read low; actives 0.15% (n = 340,000); AID 540267; in the data active = activity change below about -80%; inconclusive = between about -30% and that limit;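 also: parasites exposed to compound for two days anaerobically before the ATP read; % is scaled to controls: 0 for no effect and ±100 for the full control effect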
#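 Media and compound were dispensed first, then trophozoites at 100 cells/well; plates sat 48 hrs at 37 deg C without oxygen before ATP luminescence reagent was added and read after 15-30 min at room temperature.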
# SW480 rereplic = induces DNA re-replication in SW480 colon adenocarcinoma cells; SW480 DNA re-replication, Hoechst DNA content imaging, 48 h; Potency, µM (titrated, usually from 46.1 µM), inactives show at the highest dose re-replication activation, actives largely listed as activators; actives 1.8% (n = 340,000); AID 624297; also: potency is read from the fitted curve at half-maximal effect; % of control where 0% means no effect; nearly all actives have a fitted effect of over 55% in size
#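 Readout is total intensity of Hoechst-stained nuclei, excited at 405 nm and collected at 500-530 nm. Compound treatment lasted 48 hr at 37 C in 5% CO2 before staining.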
# MCF10A rerep = DNA re-replication induction in MCF 10a cells; MCF 10A DNA re-replication, Hoechst nuclear intensity, 48 h; Potency, µM (doses to about 46.1 µM), inactives show at the top dose activity, positive = re-replication, usual class: activators; actives 2.9% (n = 350,000); also: potency is read from the fitted curve at half-maximal effect; % of control where 0% means no effect; nearly all actives have a fitted effect of over 50% in size
# Numbers without * were called inactive; ? = inconclusive; . = no result given; [ ] = remark or other dose. Most compounds without a hit are left out; they make up all but 6.9% or so of the library. Unless noted, calls follow the shape of the dose curve; as a rule, active = well fitted curve in the direction sought with a large enough effect; inconclusive = small, poorly fitted or top-dose-only effect, or another doubt; inactive = no such curve, though single readings can be large; an effect the other way counts as inactive or inconclusive.
SMILES,IL1B secr inh,Vif-A3F inh,Vif-A3G inh,Giardia killer,SW480 rereplic,MCF10A rerep
COc1ccccc1N1CCN(C(=O)c2cc3c(=O)n(Cc4cccnc4)ccc3nc2C)CC1,.,0.8%,-0.4%,.,.,.
NC(=S)N1OC[C@@H]2COc3ccc4ccccc4c3[C@@H]21,-93.3*,3.8%,-2.2%,23.3,?,?
CCOC(=O)c1ccc2c(c1)N(Cc1ccc(F)cc1Cl)C(=O)c1ccccc1S2(=O)=O,.,0.0%,0.8%,.,.,.
COc1cc(C(=O)N2CCCc3ccccc32)cc(OC)c1OC,35.5,-6.7%,-22.2%,-2.7,?,10µM*
CCC(=O)N1CCCc2cc(S(=O)(=O)N3CCC(C(=O)Nc4ccc(F)c(F)c4)CC3)ccc21,.,-14.2%,-5.0%,.,.,.
CC(C)NC(=O)c1ccc(CSc2nc3ccncc3n2Cc2cccc(F)c2)cc1,.,3.8%,-7.2%,.,.,.
O=C1C(Cl)=C(NCCCO)C(=O)c2ccccc21,56.8,4.0%,0.6%,?,?,?
CC1CCCN(S(=O)(=O)c2ccc(NC(=O)CN3CCN(C)CC3)cc2)C1 (centres undefined),3.9,-4.8%,0.9%,-13.0,-2.9%,?
CCc1ccccc1NC(=O)c1ccc(-n2c(C)ccc2C)cc1,-83.2*,-23.7%,-8.4%,6.6,?,?
CC(SC#N)C(=O)C12CC3CC(CC(C3)C1)C2 (centres undefined),-96.1*,5.7%,-6.6%,4.1,?,18.4µM*
C=CCn1c(=N)n(CC(=O)c2ccccc2)c2ccccc21,?,1.5%,1.4%,-1.0,-1.9%,4.2%
COc1cccc(-n2cc(CNCc3cn(C)nc3-c3ccccc3F)cn2)c1,-1.6,11.8%,0.2%,9.8,0.5%,11.5%
CCC(CO)Nc1ncnc2c1cnn2-c1ccc(Cl)cc1 (centres undefined),-4.8,-5.4%,0.9%,5.8,-1.1%,9.3%
Cc1cccc(COCC(Cc2ccccc2)N2CCN(C(=O)c3cccc(Cl)c3)CCC2=O)c1 (centres undefined),-60.6*,3.5%,-1.5%,3.5,?,23.2%
COc1ccc(/C=C/C(=O)c2ccc[nH]2)c(OC)c1OC,-28.7,.,-6.9%,4.7,3.1%,6.7%
CCOc1ccc(S(=O)(=O)N/N=C2/CC(c3ccccc3)Oc3ccccc32)cc1 (centres undefined),0.0,13.9%,1.2%,9.3,8.8%,8.3%
COc1ccc(-c2csc(N(CCCN(C)C)C(=O)c3ccc(C)cc3)n2)cc1,-78.7*,1.4%,6.1%,11.0,-1.6%,18.5%
O=C1/C(=C/c2cccnc2)CC/C1=C\c1cccnc1,-87.2*,?,-0.4%,-24.1,5.0%,?
CCCOc1ccc(C(=O)Nc2ccc(C)cc2[N+](=O)[O-])cc1,-10.1,-4.5%,3.0%,15.3,-0.6%,?
CCCCNC(=O)C1=CC(c2ccc3c(c2)OCO3)=NS(=O)(=O)N1C,.,5.2%,0.8%,.,.,.
CCCCOc1cccc(C(=O)N(Cc2ccc(Br)o2)C2CCS(=O)(=O)C2)c1 (centres undefined),.,3.9%,1.8%,.,.,.
CS(=O)(=O)c1ccc(S(=O)CC(=O)Oc2ccc(Cl)cc2)c([N+](=O)[O-])c1 (centres undefined),-98.8*,-1.9%,?,11.1,6.51µM*,4.61µM*
CCN(CC)c1ccc(N=Cc2ccc(N(CC)CC)cc2O)cc1,29.0,-3.9%,-1.7%,-6.6,?,-11.4%
CCSc1nnc(NC(=O)c2nc(S(=O)(=O)Cc3ccc(F)cc3)ncc2Cl)s1,-103.2*,1.6%,-14.5%,1.8,?,26.8%
O=C(Nc1nc2ccc(F)cc2s1)c1ccccn1,-95.5*,-6.5%,-6.6%,-29.2,5.17µM*,18.4µM*
SMILES,IL1B secr inh,Vif-A3F inh,Vif-A3G inh,Giardia killer,SW480 rereplic,MCF10A rerep
CCOC(=O)C[C@H]1c2cc(F)ccc2S(=O)(=O)N1Cc1cc(OC)c(OC)c(OC)c1,.,.,1.3%,.,.,.
CCOc1ccc(/C=C2\C(=O)c3ccccc3OC2c2ccccc2)cc1 (centres undefined),-2.1,-16.8%,-19.7%,6.8,?,5.17µM*
COc1ccccc1N1CCN(CCCCOc2cccc3ccccc23)CC1,-56.5*,-5.3%,-5.8%,-8.8,4.5%,?
Cc1cccc(Cn2cnc3c(cnn3-c3ccc(Cl)cc3)c2=O)c1,.,0.2%,4.7%,.,.,.
COc1cc2sc3ccc(-c4ccc(CN5CCOCC5)cc4)cc3c(=O)c2cc1OC,-2.8,3.5%,5.5%,?,22.5%,6.51µM*
COc1ccc(/C=C2\CCCc3c2nc2ccccc2c3C(=O)OCC(=O)c2c(N)n(C)c(=O)n(C)c2=O)cc1,.,.,.,.,?,4.61µM*
CN(C)CCCCCCNc1nccc(N2CCN(C)CC2)n1,.,.,3.3%,.,.,.
N#CC1=C(N)Oc2cc(O)ccc2C1c1ccccc1 (centres undefined),-3.4,1.7%,?,-17.1,3.9%,?
CCn1ccc2cc(S(=O)(=O)N3CCCN(C(=O)NCC(C)C)CC3)ccc21,.,2.7%,-0.7%,.,.,.
COC(=O)c1ccc(CNCC(=O)Nc2ccc(C(=O)OC)cc2)cc1,19.5,-1.9%,0.1%,3.2,2.4%,16.4µM*
Cc1ccc(CNC(=O)CSc2nc3ccsc3c(=O)n2Cc2ccc(C(=O)O)cc2)cc1,10.6,5.4%,-3.0%,3.5,-22.7%,0.651µM*
COc1ccc(/C(N)=N/OC(=O)c2ccc3c(c2)OCO3)cc1OC,-62.1*,-1.6%,?,-6.4,?,-2.0%
CN(C)c1ccc(/C=C2\C(=O)Nc3ccccc32)cc1,.,.,-22.8%,.,.,.
Cc1ccc(OCc2cc(=O)n3ccsc3n2)c(NC(=O)c2ccco2)c1,.,-6.4%,2.8%,.,.,.
COc1ccc(-n2cnnc2SCC(=O)c2cc(C)n(Cc3cccs3)c2C)cc1,-64.9*,0.6%,3.2%,4.9,-4.5%,?
